The values that follow come from PubChem BioAssay.

Activity calls are given as the source filed them.

A short description of assay [1]: small molecules captured by biotinylated probe aFSTL3 – biochemical, small-molecule microarray, fluorescence 635/667, stem cell growth factor project, primary screen (AID 1064).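 Further: measures binding of the biotinylated anti-FSTL3 antibody to printed compounds.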 Particulars: higher = more signal.
Assay [2] in a line: binders from COS7 lysate, DM2A8 probe, primary screen, torsin A project, cell lysate, small-molecule microarray, fluorescence 635/667 (AID 1065). Particulars: higher = more signal, COS7 lysate expressing mutant human TOR1A.
Assay [3] is described as follows: small molecules captured by biotinylated probe aFGF2 – biochemical, small-molecule microarray, fluorescence 635/667, stem cell growth factor project, primary screen (AID 1067).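 Further: measures binding of biotinylated aFGF2 protein to printed compounds on slides; z-score merges feature fluorescence and signal-to-noise across triplicate slides.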 Conditions: higher = more signal.
A short description of assay [4]: small molecules captured by biotinylated probe aFGF10 – biochemical, small-molecule microarray, fluorescence 635/667, stem cell growth factor project, primary screen (AID 1071).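 Further: score merges 667 nm spot intensity and signal to noise from triplicate slides.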 Conditions: higher = more signal.
Assay [5] addresses Neurogenic locus notch homolog protein 2 (Homo sapiens) (UniProt Q04721). As to the kind of experiment: small molecules binding Notch2 protein – biochemical, small-molecule microarray, 635 nm fluorescence, stem cell growth factors, primary screen (AID 1073). Conditions: higher = more signal.
Assay [6] addresses Pro-neuregulin-1, membrane-bound isoform (Homo sapiens) (UniProt Q02297). The assay is described as follows: small molecules binding neuregulin-1 protein – biochemical, small-molecule microarray, fluorescence 635/667, psychiatric disease protein project, primary screen (AID 1075).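 Further: score combines 667 nm spot fluorescence with signal to noise.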 Conditions: NRG1 binding, 635 nm fluorescence, higher = more signal.
The subject of assay [7] is Neuregulin-1 EGF-like domain. The assay is described as follows: small molecules binding NRG1 EGF domain – biochemical, small-molecule microarray, 635 nm fluorescence, primary screen (AID 1081).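 Further: binding of the protein to compounds printed on small-molecule microarray slides.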 Particulars: higher = more signal.
The nature of assay [8]: FRG1 expression reporter modulators in myotubes – cell-based, C2C12 myotubes, firefly/Renilla luciferase, luminescence, FRG1 inhibition for FSHD, primary screen (AID 1084). Conditions: FRG1 promoter luciferase, higher = more signal, called active from +8 up or from −8 down.
Assay [9] is described as follows: small molecules captured by biotinylated probe aFST – biochemical, small-molecule microarray, fluorescence 635/667, stem cell growth factor project, primary screen (AID 1086).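 Further: score merges 667 nm fluorescence with signal-to-noise of each printed compound spot.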 Conditions: higher = more signal.
Assay [10] is described as follows: binders of probe aHhip on microarray, primary screen, stem cell growth factor project, biochemical, small-molecule microarray, fluorescence 635/667 (AID 1087).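 Further: score merges spot fluorescence at 667nm with spot signal to noise ratio.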 Particulars: higher = more signal.

Sequence of Neurogenic locus notch homolog protein 2 (Homo sapiens) (Q04721 whole entry, looked up, canonical isoform): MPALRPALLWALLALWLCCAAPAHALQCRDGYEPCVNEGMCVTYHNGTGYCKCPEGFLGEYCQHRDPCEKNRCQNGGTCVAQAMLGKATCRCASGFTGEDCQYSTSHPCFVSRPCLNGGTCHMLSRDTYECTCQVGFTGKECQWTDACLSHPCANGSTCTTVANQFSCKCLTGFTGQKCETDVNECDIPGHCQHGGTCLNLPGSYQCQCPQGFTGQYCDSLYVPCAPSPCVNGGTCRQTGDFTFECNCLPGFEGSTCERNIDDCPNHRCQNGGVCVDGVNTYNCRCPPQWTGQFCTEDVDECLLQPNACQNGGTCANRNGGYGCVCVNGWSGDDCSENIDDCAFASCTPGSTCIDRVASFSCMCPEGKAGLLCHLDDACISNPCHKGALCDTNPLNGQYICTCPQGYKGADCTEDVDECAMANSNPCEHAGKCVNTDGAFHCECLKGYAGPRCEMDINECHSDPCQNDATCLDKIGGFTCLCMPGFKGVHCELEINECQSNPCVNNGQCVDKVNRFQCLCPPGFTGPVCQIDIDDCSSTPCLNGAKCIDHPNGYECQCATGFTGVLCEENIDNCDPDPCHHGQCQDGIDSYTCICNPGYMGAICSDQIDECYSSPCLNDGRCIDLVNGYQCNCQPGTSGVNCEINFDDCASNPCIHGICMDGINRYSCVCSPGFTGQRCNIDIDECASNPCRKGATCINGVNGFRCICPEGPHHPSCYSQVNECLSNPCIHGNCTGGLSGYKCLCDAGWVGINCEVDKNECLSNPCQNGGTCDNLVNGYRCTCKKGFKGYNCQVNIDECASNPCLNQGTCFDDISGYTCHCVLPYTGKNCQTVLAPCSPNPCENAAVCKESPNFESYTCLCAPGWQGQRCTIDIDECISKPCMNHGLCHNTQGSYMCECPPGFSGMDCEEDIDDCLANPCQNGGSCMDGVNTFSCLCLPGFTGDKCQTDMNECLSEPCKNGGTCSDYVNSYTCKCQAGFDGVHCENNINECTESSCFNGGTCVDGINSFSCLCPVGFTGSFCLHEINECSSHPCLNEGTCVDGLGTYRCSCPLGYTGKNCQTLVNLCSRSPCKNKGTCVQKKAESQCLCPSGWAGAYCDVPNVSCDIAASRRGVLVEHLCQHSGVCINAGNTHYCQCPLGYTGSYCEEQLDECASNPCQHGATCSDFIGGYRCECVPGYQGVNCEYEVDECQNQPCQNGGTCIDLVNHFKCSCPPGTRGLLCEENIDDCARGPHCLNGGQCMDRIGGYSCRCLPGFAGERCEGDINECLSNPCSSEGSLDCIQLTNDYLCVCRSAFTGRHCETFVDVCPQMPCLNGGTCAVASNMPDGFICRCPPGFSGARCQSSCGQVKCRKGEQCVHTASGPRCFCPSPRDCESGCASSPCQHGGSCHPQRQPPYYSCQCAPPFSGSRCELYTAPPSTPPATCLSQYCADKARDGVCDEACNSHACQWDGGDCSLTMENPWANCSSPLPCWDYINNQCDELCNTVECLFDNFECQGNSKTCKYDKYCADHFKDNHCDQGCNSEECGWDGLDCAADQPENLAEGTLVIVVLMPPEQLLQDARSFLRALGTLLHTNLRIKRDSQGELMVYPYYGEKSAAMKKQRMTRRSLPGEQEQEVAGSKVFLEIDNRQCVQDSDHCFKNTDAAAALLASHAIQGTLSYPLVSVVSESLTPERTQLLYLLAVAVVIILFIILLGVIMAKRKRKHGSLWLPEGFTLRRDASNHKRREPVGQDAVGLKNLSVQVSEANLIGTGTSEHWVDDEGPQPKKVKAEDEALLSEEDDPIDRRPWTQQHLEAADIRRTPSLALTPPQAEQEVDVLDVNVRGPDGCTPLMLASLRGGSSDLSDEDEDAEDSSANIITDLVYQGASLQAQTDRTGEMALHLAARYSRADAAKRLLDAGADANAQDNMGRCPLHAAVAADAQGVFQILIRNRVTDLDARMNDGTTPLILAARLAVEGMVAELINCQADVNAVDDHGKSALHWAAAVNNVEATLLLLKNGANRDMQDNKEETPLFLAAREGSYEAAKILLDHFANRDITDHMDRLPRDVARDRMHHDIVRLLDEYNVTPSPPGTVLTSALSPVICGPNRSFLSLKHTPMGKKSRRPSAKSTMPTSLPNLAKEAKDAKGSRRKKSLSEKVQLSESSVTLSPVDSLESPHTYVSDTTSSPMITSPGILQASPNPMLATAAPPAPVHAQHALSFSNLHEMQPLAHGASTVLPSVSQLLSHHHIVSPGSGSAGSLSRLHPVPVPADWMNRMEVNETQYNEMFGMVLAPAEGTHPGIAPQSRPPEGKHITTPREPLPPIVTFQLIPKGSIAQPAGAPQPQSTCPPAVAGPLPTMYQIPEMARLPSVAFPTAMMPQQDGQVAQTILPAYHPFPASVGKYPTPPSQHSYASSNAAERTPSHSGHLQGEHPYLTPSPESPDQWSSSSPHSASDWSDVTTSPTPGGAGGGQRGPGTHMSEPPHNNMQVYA
Sequence of Pro-neuregulin-1, membrane-bound isoform (Homo sapiens) (Q02297 whole entry, looked up, the tested form may be a part, canonical isoform): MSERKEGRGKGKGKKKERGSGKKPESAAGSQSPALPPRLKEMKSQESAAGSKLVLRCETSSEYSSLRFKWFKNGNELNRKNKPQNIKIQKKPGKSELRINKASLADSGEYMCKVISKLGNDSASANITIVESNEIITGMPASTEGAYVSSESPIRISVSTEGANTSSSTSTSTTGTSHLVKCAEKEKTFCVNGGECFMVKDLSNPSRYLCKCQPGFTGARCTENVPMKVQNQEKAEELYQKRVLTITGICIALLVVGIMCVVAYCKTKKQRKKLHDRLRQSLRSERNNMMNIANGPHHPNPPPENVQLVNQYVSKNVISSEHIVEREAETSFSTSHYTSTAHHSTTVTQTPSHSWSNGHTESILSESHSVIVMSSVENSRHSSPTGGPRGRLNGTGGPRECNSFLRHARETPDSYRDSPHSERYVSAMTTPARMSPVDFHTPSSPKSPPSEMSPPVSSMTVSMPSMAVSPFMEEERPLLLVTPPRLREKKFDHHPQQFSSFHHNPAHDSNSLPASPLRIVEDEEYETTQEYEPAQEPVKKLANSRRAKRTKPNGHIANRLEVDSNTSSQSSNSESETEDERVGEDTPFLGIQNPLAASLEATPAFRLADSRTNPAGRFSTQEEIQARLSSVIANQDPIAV

In the case of `C=CCC(OC(C)=O)[C@@H]1[C@@H](N(Cc2ccc(-c3ccccc3)cc2)C(=O)c2cccc3ccccc23)c2cc(OCCCO)ccc2N1C(=O)c1ccc2ccccc2n1` (stereo not given in full), the composite z-score in [1] was -0.0204; in [2], 0.113; in assay [3], -0.102; in [4], -0.0251; in assay [5], 0.127; in assay [6] it was 0.152. Moreover, the composite z-score was -0.669 in assay [7], 0.294 in assay [9] and 0.0373 in assay [10]. Also, in [8], the z-score is -1.45 (inactive).

In the case of `C=CCC(OC(C)=O)[C@@H]1[C@@H](N(Cc2ccc(-c3ccccc3)cc2)C(=O)Cc2ccc(OC)cc2)c2cc(OCCCO)ccc2N1C(=O)c1ccc(-c2ccccc2)cc1` (stereo not given in full), the composite z-score was -0.0141 in [1]; 0.253 in assay [2]; -0.0158 in [3]; -0.0965 in assay [4]; -0.137 in assay [5]; 0.275 in assay [6]. Besides, the composite z-score in [7] was 0.0056; in assay [9], 0.0321; in assay [10], 0.259. Moreover, the z-score in assay [8] was -1.24 (inactive).

In the case of `COC(=O)[C@@]1(Cc2ccc(F)cc2)[C@H]2c3cc(C(=O)N(C)C)n(CCSCCO)c3C[C@H]2CN1C(=O)c1ccccc1`, the composite z-score in assay [1] was 0.304; in assay [2], 0.273; in assay [3] it was 0.203; in assay [4], 0.487; in assay [5] it was 1.36; in assay [6] it was 1.95. Also, the composite z-score is 0.943 in assay [7], 0.568 in assay [9] and -0.0029 in [10]. Also, the z-score in [8] was 1.29 (inactive).

For `COC(=O)[C@@]1(Cc2ccc(OC)cc2)[C@H]2c3cc(C(=O)N4CCCC4)n(Cc4ccc(C)o4)c3C[C@H]2CN1C(=O)c1ccccc1`, the composite z-score is 0.833 in assay [1]; -0.0673 in [2]; 0.218 in assay [3]; 1.15 in [4]; 1.62 in assay [5]; 1.83 in [6]. Moreover, the composite z-score was 0.266 in assay [7], 1.05 in [9] and -0.116 in assay [10]. In addition, in assay [8], the z-score is 8.22 (active).

For `C=CCNC(=O)[C@H]1[C@@H]2C(=O)O[C@@H](c3ccccc3)[C@@H](c3ccccc3)N2[C@@H](c2ccc(OCCO)cc2)[C@]12C(=O)N(C(=O)OCCOC)c1ccc(C#CC3=CCCCC3)cc12`, the composite z-score is -0.0822 in [1]; 0.967 in [2]; -0.0711 in assay [3]; 1.13 in [4]; 0.844 in assay [5]; 1.43 in assay [6]. Besides, the composite z-score is 1.28 in [7], 0.344 in [9] and -0.0296 in assay [10]. Moreover, in assay [8], the z-score is -0.974 (inactive).

Consider `CCN(CC)c1ccc(N2CC=CC34O[C@@H]5/C=C\CCCOC(=O)C5[C@H]3C(=O)N(CCCCCCO)[C@@H]4C2=O)cc1` (stereo not given in full), for which the composite z-score is 0.272 in assay [1]; -0.305 in assay [2]; -0.119 in assay [3]; -0.964 in assay [4]; -0.946 in assay [5]; 1.63 in assay [6]. Besides, the results for the composite z-score in assay [7], in assay [9] and in assay [10] were 0.709, -0.958 and -0.271, respectively. In addition, in [8], the z-score is -0.489 (inactive).

With `CCCC=C(CCC)[C@@H](NS(=O)(=O)CC)c1ccccc1`, the composite z-score is -0.14 in assay [1]; -0.534 in [2]; 0.0583 in [3]; 0.576 in assay [4]; 1.15 in assay [5]; 0.808 in [6]. Moreover, the values for the composite z-score in assay [7], in [9] and in assay [10] were 1.09, 0.725 and -0.0645, respectively. The z-score in assay [8] was 1.33 (inactive).

As to `[N-]=[N+]=NCc1ccccc1C[C@]1(C(=O)NCCN2CCOCC2)N=C(c2ccc(OCCCO)cc2)O[C@H]1c1ccccc1`, the composite z-score in assay [1] was 0.081; in [2], 0.205; in [3], -0.0085; in assay [4], 0.713; in assay [5], 0.0617; in assay [6] it was 1.32. In addition, the composite z-score in assay [7] was 1.26; in assay [9] it was 0.632; in assay [10] it was -0.0296. Moreover, the z-score in assay [8] is -0.849 (inactive).

On to `COCCCNC(=O)[C@]1(Cc2ccccc2CN=[N+]=[N-])N=C(c2ccc(OCCCO)cc2)O[C@@H]1c1ccccc1CN=[N+]=[N-]`, for which the composite z-score in assay [1] was 0.726; in [2], 0.686; in [3], 0.256; in assay [4] it was 1.03; in assay [5] it was 1.25; in [6], 1.84. In addition, the composite z-score in assay [7] worked out at 1.15; in assay [9], 1.23; in [10], 0.537. Also, in assay [8], the z-score was -1.35 (inactive).

With `CC1(C)[C@@H]2CC(C(O)C3C=CC4C(=O)N(c5ccccc5)C(=O)C4N3Nc3ccccc3F)=C[C@@H]1C2` (stereo not given in full), the composite z-score is -0.168 in [1]; 0.159 in [2]; -0.0092 in [3]; 1.03 in [4]; 1.54 in assay [5]; 1.28 in assay [6]. Besides, the composite z-score in [7] is 1.14; in assay [9], 0.955; in [10] it was -0.228. In assay [8], the z-score was -3.65 (inactive).

On to `COC(=O)[C@@]1(Cc2ccc(OC)cc2)[C@H]2c3cc(C(=O)N(C)C)n(Cc4cc(C)n(C)n4)c3C[C@H]2CN1C(=O)c1ccccc1`, for which the composite z-score in [1] is 0.223; in assay [2], 0.221; in [3], 0.468; in assay [4] it was 1.26; in assay [5], 1.33; in assay [6], 1.92. Further, the composite z-score in assay [7] stood at 1.31; in assay [9], 0.732; in assay [10], 0.309. The z-score in [8] was 2 (inactive).

Turning to `COc1ccc(C(=O)Nc2ccc(CN3C(=O)[C@]4(O[C@H](CCn5cc([C@H](O)c6ccccc6)nn5)[C@@H]([Si](C)(C)c5ccc(OC)cc5)[C@@H]4C)c4ccccc43)cc2)cc1`, the composite z-score was 0.804 in assay [1]; 0.0963 in [2]; -0.172 in assay [3]; -0.161 in [4]; -0.284 in assay [5]; 0.178 in assay [6]. Also, the composite z-score is 0.923 in assay [7], 0.198 in assay [9] and -0.0994 in assay [10]. Further, the z-score in assay [8] is -0.855 (inactive).

With `CC(C)N1C(=O)c2ccccc2[C@](C)(C(=O)O)[C@@H]1c1ccc(CO)cc1`, the composite z-score in [1] is 0.513; in assay [2], -0.671; in assay [3], -0.0255; in assay [4], -0.0804; in [5], -0.663; in [6], 0.752. Further, the composite z-score in assay [7] is -0.0487; in [9] it was 0.112; in assay [10] it was -0.0708. Further, in [8], the z-score is 0.726 (inactive).

For the molecule `C=C(CCCC)/C(=C/C[C@H](OC(=O)c1ccncc1)c1ccc(CO)o1)c1cc(C(=O)OC)ccc1OC`, the composite z-score in [1] was -0.293; in assay [2], 1.83; in [3], -0.116; in assay [4], 0.418; in assay [5], 0.822; in [6], 1.01. For the same molecule, the results for the composite z-score in [7], in assay [9] and in [10] were 1.26, 0.381 and 0.0722, respectively. Besides, the z-score in assay [8] was -0.906 (inactive).
